The list is not random: actives were taken first. Their share in the collection is about 7.2%.
RE007 growth inh: less growth of the S. pombe RE007 Vpr strain; S. pombe RE007 Vpr strain, BacTiter-Glo ATP luminescence, 24 h; Potency, µM (highest dose often 92.2 µM), without a hit: at the top dose activity change, negative = less growth, most hits filed as inhibitors; actives 0.21% (n = 360,000); AID 651644; active = well fitted falling curve with a large enough effect; inconclusive = small, poorly fitted or top-dose-only effect; inactive = no such curve, though single readings can be large or run the other way; also: nearly all actives have a fitted effect of over 50% in size
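Fission yeast strain RE007, carrying one chromosomally integrated HIV-1 vpr copy, was seeded at OD 0.01 in PMG+AL medium with 23 nL pinned compound. After 24 h at 30 °C and 99% humidity, viability was read by BacTiter-Glo luminescence.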
FMDV antiviral: antivirals against foot and mouth disease virus. AID 1159524. FMDV antiviral cell-based qHTS. actives 1.2% (n = 410,000). Potency, µM (series often up to 57.9 µM), for inactives: at the top dose activity change, negative = inhibition, hits mostly inhibitors; calls by dose curve; tested in HEK293T cells; also: read-out not given here; nearly all actives have a fitted effect of over 45% in size
MARV entry inh: blocks Marburg virus binding to or entry into cells. Marburg virus pseudotyped entry inhibition, cell reporter. Potency, µM (series often up to 37.8 µM), without a hit: at the highest dose activity change, negative = inhibition, most hits filed as inhibitors. actives 1.8% (n = 300,000). AID 540276; calls by dose curve; tested in HEK293 cells
Sm TGR block: inhibitors of Schistosoma mansoni thioredoxin glutathione reductase; Q962Y6; AID 485364; Potency, µM (highest dose often 114 µM), for the others: top-dose activity change, negative = inhibition, most hits filed as inhibitors; purified TGR, DTNB reduction, TNB absorbance 405 nm; actives 3% (n = 360,000); also: nearly all actives have a fitted effect of over 60% in size
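Kinetic colorimetric format: TGR-catalysed, NADPH-driven DTNB reduction monitored via TNB absorbance. Enzyme dispensed at 20 nM; compound exposure 15 min at room temperature before reaction start.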
LASV entry inh: inhibitors of Lassa virus binding or cell entry. Lassa virus pseudotype entry inhibition, cell reporter. Potency, µM (highest dose often 37.9 µM), for inactives: at the top dose activity change, negative = inhibition, most hits filed as inhibitors. actives 1.2% (n = 300,000); calls by dose curve; tested in HEK293 cells; also: nearly all actives have a fitted effect of over 50% in size
HCV inh: blocks hepatitis C virus | Huh7.5.1 HCVcc-Cre infection, luciferase reporter, 44 h | Potency, µM (titrated, usually from 41.8 µM), without a hit: at the top dose activity change, negative = inhibition, actives largely listed as inhibitors | actives 3.4% (n = 340,000) | AID 651820
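Cells seeded at 1,000/well and cultured 4 h, then compounds added followed by HCVcc-Cre virus (~0.5 moi). After 44 h further culture, luciferase substrate was added, plates held 15 min at room temperature, and luminescence read for 15 sec.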
An asterisk follows results filed as active; ? = inconclusive; . = no result given; [ ] = another dose, or the depositor's remark. Unless noted, calls follow the shape of the dose curve; as a rule, active = well fitted curve in the direction sought with a large enough effect; inconclusive = small, poorly fitted or top-dose-only effect, or another doubt; inactive = no such curve, though single readings can be large; an effect the other way counts as inactive or inconclusive. % is scaled to controls: 0 for no effect and ±100 for the full control effect; potency is read from the fitted curve at half-maximal effect.

SMILES	RE007 growth inh	FMDV antiviral	MARV entry inh	Sm TGR block	LASV entry inh	HCV inh
COc1cccc(CN2CCN(Cc3ccc(O)c(OC)c3)CC2CCO)c1 (configuration not stated)	-5%	5%	2%[46.1 µM]	35µM*	?	-28%
CC(C)N(Cc1nc(-c2ccccc2)no1)C(=O)c1ccc([N+](=O)[O-])cc1	-15%	-1%	.	3%	.	22µM*
O=C(N/N=C/c1ccc([N+](=O)[O-])o1)c1cc(-c2cccc(Br)c2)nc2ccccc12	13%	-19%	?	-6%	?	10µM*
COc1ccc(-c2nc3cc(NC(=O)Cc4ccc(OC)c(OC)c4)ccc3o2)cc1	-13%	?	?	10%	-20%	7.1µM*
CC1C/C(=C/c2ccco2)C(=O)/C(=C/c2ccco2)C1 (configuration not stated)	.	.	?	1.4µM*	-4%	1%[0.335 µM]
N#Cc1c(N)nc(SCC(=O)OCc2ccccc2)c(C#N)c1-c1ccco1	23%	5%	-13%	-2%	9%	-16%
COc1ccc(OC)c(NC(=O)N2CC3CCCN3c3ccccc32)c1 (configuration not stated)	.	?	.	-2%	6%[46.1 µM]	.
OCCN(CC#CC(O)(c1ccccc1)c1ccccc1)CCO	2%	-8%	3%	40µM*	?	3%
O=C(c1ccc(Cl)cc1)c1c[nH]c(C(=O)NNc2ccccc2)c1	149%	-13%	?	-7%	14µM*	?
COc1ccc(C2CC(=O)c3cnc(N4CCc5ccccc54)nc3C2)cc1OC (configuration not stated)	.	.	.	8%	.	.
C[C@H](NC(=O)N1CCc2nc(COc3ccccc3)c3c(c2C1)CO[C@@H](C)C3)c1ccccc1	.	.	4%[14.2 µM]	.	.	.
COc1cc(NC(=S)Nc2cccnc2)cc(OC)c1OC	-11%	.	?	32µM*	-1%	2%
CS(=O)(=O)N(CC(=O)Nc1ccccc1C(=O)NCc1ccco1)c1ccccc1F	4%	18%	1%[46.1 µM]	-3%	14%	1%
CC(=O)c1c[nH]c(C(=O)NCC2CCCO2)c1 (configuration not stated)	3%	-3%	-1%	6%	-4%	1%
CCN(CC)C(=O)c1ccc(S(=O)(=O)Cc2ccc(C)cc2)c([N+](=O)[O-])c1	-5%	?	.	7.9µM*	.	7%
C(=N\Nc1nc2ccccc2[nH]1)/c1ccccc1	-2%	16%	-2%	-4%[57.1 µM]	-1%	-20%
COc1ccc(CN2CCNC(=O)C2CC(=O)O)c(OC)c1 (configuration not stated)	8%	-14%	.	35µM*	.	2%
COc1ccccc1[C@H]1/C(=C(\O)c2ccc(C)cc2)C(=O)C(=O)N1CCN1CCOCC1	.	.	15%	.	.	.
CCC(CO)Oc1cc(NCc2ccccc2)c2ncn(C(C)C)c2c1 (configuration not stated)	-10%	-11%	.	.	.	?
COc1ccccc1N1CCN(C2CCN(S(=O)(=O)c3ccc(C)cc3)CC2)CC1	2%	-22%	?	-2%	-17%	-1%
COc1ccc(-c2c(C)nn3c(-c4ccccc4)cc(C)nc23)cc1OC	.	?	-2%[46.1 µM]	-6%	-1%[46.1 µM]	.
Cc1ccccc1C(=O)N1CCC(C(=O)Nc2cccc(S(=O)(=O)N3CCCCC3)c2)CC1	-17%	?	.	-3%	.	?
COc1cc(-c2nc(S(=O)(=O)c3ccc(Br)cc3)c(N3CCOCC3)o2)cc(OC)c1OC	.	-1%	.	2%	?	.
Cc1ccc(-c2cc(-c3ccc(C)cc3)[n+](-c3ccc(C(=O)[O-])cc3)c(-c3ccc(C)cc3)c2)cc1	-14%	0%	.	13%	.	2.5µM*
C=CCn1c(SCC(=O)Nc2cc3oc4ccccc4c3cc2OC)nnc1-c1cnccn1	6%	7%	?	0%	0%	13µM*
SMILES	RE007 growth inh	FMDV antiviral	MARV entry inh	Sm TGR block	LASV entry inh	HCV inh
CCCCNC(=O)CSc1nc2cc3c(cc2c(=O)n1CCCCCC(=O)NCc1ccc(OC)cc1)OCO3	.	-15%	.	9%	6%[46.1 µM]	.
CC(=O)Oc1c(C)cc(O)c2ccccc12	.	.	-5%	40µM*	.	10µM*
COC(=O)c1cc2ccccc2c(-c2c(OC)c(C(=O)OC)cc3ccccc23)c1OC	-6%	-24%	6.5µM*	-16%	?	10µM*
COc1cccc(Cc2nc3cccnc3n2C2CCN(C(=O)c3n[nH]c4c3CCCC4)CC2)c1	.	-15%	.	.	.	.
COc1cc(/C=C/C(=O)OCC(=O)N2CCCc3ccccc32)ccc1O	?	-10%	1.3µM*	.	-26%	-27%
CCc1ccc2occ(CC(=O)Nc3sc4c(c3C(=O)OC)CCC4)c2c1	.	-17%	?	2%	?	.
CN1C(=O)C(C)(C)c2cc(S(=O)(=O)N3CCCC(C(=O)Nc4ccc(Cl)cc4)C3)ccc21 (configuration not stated)	8%	?	.	4%	.	11µM*
c1ccc2c(c1)CCN(c1ncnc3nc[nH]c13)C2	3%	-26%	5%	0%	-4%	1%
COc1ccccc1Nc1nc(NCC2CCCO2)c2ccccc2n1 (configuration not stated)	3%	?	?	3%	?	10µM*
Cc1ccc(C)c(NC(=O)c2ccc3c(c2)N(Cc2ccc(F)cc2)C(=O)CS3=O)c1 (configuration not stated)	2%	-19%	2.6µM*	-1%	?	?
Cc1cc(-c2nc3ccccc3s2)ccc1N	-1%	-73%	?	.	3.5µM*	-17%
COc1ccc(C2=CC3=C(Br)C(=O)C(C)(O)C(=O)C3=CO2)cc1 (configuration not stated)	?	-15%	17%[14.2 µM]	8.9µM*	.	12%
CC12CCC(=O)N1C(C(=O)Nc1cc(C(F)(F)F)ccc1N1CCOCC1)CS2 (configuration not stated)	13%	-13%	-6%	-1%	0%	8.9µM*
CCCCNC1C(CC)C(CCC)C(C#N)(C#N)C1(C#N)C#N (configuration not stated)	-16%	32µM*	?	-11%	?	13µM*
CC1CCCCN1C(=O)c1cc2nc(-c3ccccc3)cc(-c3ccccc3)n2n1 (configuration not stated)	-21%	61%	?	-5%	-26%	11µM*
Cc1cc(N2CCCCC2)n2nc(C)c(-c3ccccc3)c2n1	-24%	?	-20%	-9%	?	1.6µM*
Cc1c(C(=O)NCCC2=CCCCC2)oc2ccc(S(=O)(=O)N3CCOCC3)cc12	0%	14µM*	?	0%	8.2µM*	10µM*
CCCCNC(=O)CCCCCn1c(=O)[nH]c2cc(C(=O)OC)ccc2c1=O	-8%	-1%	?	4%	0%	2%
